Test systems include NCI-H23 lung; NCI-H226 lung; NCI-H322M lung; HOP-62 NSCLC; NCI-H460 lung; HOP-92 NSCLC; NCI-H522 lung; A549/ATCC NSCLC; 786-0 renal; COLO 205 colon.
Assay in all cases: NCI-60 one-dose screen, 48 h (100 = growth as untreated, 0 = no growth, -100 = all killed)
Holding throughout (conditions): 10 µM unless noted

Molecules are shown by their SMILES. This is part of a sample that, as a whole, favours compounds with a hit. Of some 83,000 tested, about 20% had one in any assay.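 Plates (96-well) were seeded with cells, treated with compound at one concentration, and incubated for 48 hours before percent growth was determined.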 A number with no mark means an inactive call. Activity calls are given as the source filed them. The calls were made as follows: active = growth percent below 10; inactive = the rest.

In the case of `O=C1CS/C(=N/c2nnc(-c3ccc(O)cc3)s2)N1`, the growth in the assay on NCI-H23 lung is 90%; in the assay on NCI-H226 lung, 105%; in the assay with NCI-H322M lung, 110%; in the assay with HOP-62 NSCLC, 83.7%; in the assay on NCI-H460 lung it was 107%; in the assay with HOP-92 NSCLC it was 111%. The growth in the assay with NCI-H522 lung is 88.6%; with A549/ATCC NSCLC, 89.9%; in the assay with 786-0 renal, 95%; in the assay with COLO 205 colon, 97.7%.
On to `CC(C)(C)CC(C)(C)Cc1ccc(OCCOCC[N+](C)(C)Cc2ccccc2)cc1`, for which the growth in the assay on NCI-H23 lung is 20.7%; in the assay with NCI-H226 lung it was 38.1%; in the assay with NCI-H322M lung, 70.6%; with HOP-62 NSCLC it was 66.1%; with NCI-H460 lung it was 13.7%; with HOP-92 NSCLC, -7.72% (active). Further, the growth with NCI-H522 lung was 9.27% (active); in the assay on A549/ATCC NSCLC, 71.8%; in the assay on 786-0 renal it was 44.5%; with COLO 205 colon, -72.3% (active).
For the compound `COc1ccc(C(=O)c2cc(OC)c(C)c(OC)c2)cc1OC(=O)CCl`, the growth in the assay on NCI-H23 lung was 27.4%; in the assay with NCI-H226 lung, 104%; in the assay with NCI-H322M lung, 44%; with HOP-62 NSCLC it was 30.2%; with NCI-H460 lung, 7.36% (active); in the assay with HOP-92 NSCLC, 75.8%. The growth in the assay with NCI-H522 lung was 16.2%; with A549/ATCC NSCLC, 28.5%; in the assay with 786-0 renal it was 42%; in the assay on COLO 205 colon, 80.8%.
As to `Cc1cnc(SCc2ccc(Cl)cc2Cl)nc1Nc1ccc(Cl)c(Cl)c1`, the growth in the assay with NCI-H23 lung was 92.8%; in the assay on NCI-H226 lung, 101%; in the assay with NCI-H322M lung, 82%; with HOP-62 NSCLC, 93.4%; with NCI-H460 lung, 92.2%; with HOP-92 NSCLC, 76%. Besides, the growth in the assay with NCI-H522 lung is 66.7%; in the assay on A549/ATCC NSCLC it was 78.2%; in the assay with 786-0 renal, 92.3%; in the assay with COLO 205 colon, 117%.
In the case of `N#Cc1ccc(Oc2ccc3ccc(=O)oc3c2)cc1`, the growth was 101% with NCI-H23 lung; 102% in the assay with NCI-H226 lung; 111% in the assay on NCI-H322M lung; 102% with HOP-62 NSCLC; 103% in the assay on NCI-H460 lung; 67% with HOP-92 NSCLC. Also, the growth is 105% in the assay with NCI-H522 lung, 109% in the assay on A549/ATCC NSCLC, 95.5% in the assay with 786-0 renal and 102% with COLO 205 colon.
As to `Cc1c(C(=O)Nc2nc3ccccc3[nH]2)cnn1-c1ccccn1`, the growth in the assay with NCI-H23 lung is 101%; in the assay with NCI-H226 lung, 104%; in the assay on NCI-H322M lung it was 111%; in the assay with HOP-62 NSCLC, 107%; in the assay with NCI-H460 lung, 103%; in the assay with HOP-92 NSCLC, 135%. The growth in the assay on NCI-H522 lung was 76.2%; in the assay with A549/ATCC NSCLC it was 86.3%; in the assay on 786-0 renal, 107%; with COLO 205 colon, 126%.
With `C=C(C)[C@@H]1CC[C@]2(C(=O)N=C=S)CC[C@]3(C)[C@H](CC[C@@H]4[C@@]5(C)CCC(=O)C(C)(C)[C@@H]5CC[C@]43C)[C@@H]12`, the growth in the assay with NCI-H23 lung is 32.9%; in the assay on NCI-H226 lung, 48.8%; with NCI-H322M lung it was 42.8%; with HOP-62 NSCLC it was 30.1%; in the assay with NCI-H460 lung, 6.85% (active); in the assay with HOP-92 NSCLC, 18.2%. Besides, the growth in the assay with NCI-H522 lung is 15.3%; with A549/ATCC NSCLC, 26.2%; in the assay with 786-0 renal it was 37.2%; in the assay on COLO 205 colon, -19.1% (active).
On to `Cc1ccc(-c2nc(C#N)c(S(=O)(=O)N(C)CCO)o2)cc1`, for which the growth in the assay on NCI-H23 lung was 80.3%; in the assay with NCI-H226 lung it was 124%; in the assay with NCI-H322M lung, 93.3%; in the assay on HOP-62 NSCLC, 97.7%; with NCI-H460 lung it was 89.3%; in the assay on HOP-92 NSCLC it was 88.9%. Also, the growth is 17.5% with NCI-H522 lung, 99% in the assay with A549/ATCC NSCLC, 79.6% with 786-0 renal and 44.3% in the assay with COLO 205 colon.
On to `N#CC(C#N)=C1NC(c2ccccc2)=C(c2ccccc2)C(c2ccccc2Cl)=C1C#N`, for which the growth with NCI-H23 lung is 93.5%; in the assay on NCI-H226 lung, 108%; in the assay on NCI-H322M lung, 107%; in the assay on HOP-62 NSCLC, 109%; in the assay on NCI-H460 lung, 111%; with HOP-92 NSCLC, 109%. Besides, the growth is 85.5% in the assay on NCI-H522 lung, 84% in the assay on A549/ATCC NSCLC, 97.6% in the assay with 786-0 renal and 123% in the assay on COLO 205 colon.
For the compound `COc1cc(/C=N/Nc2nc(-c3ccc(F)cc3)c(C#N)c(N3CCOCC3)n2)ccc1O`, the growth in the assay on NCI-H23 lung was 108%; in the assay on NCI-H226 lung it was 97.8%; with NCI-H322M lung, 97.4%; in the assay with HOP-62 NSCLC it was 104%; in the assay with NCI-H460 lung, 102%; in the assay with HOP-92 NSCLC it was 80%. For the same compound, the growth is 99.3% with NCI-H522 lung, 89.6% in the assay on A549/ATCC NSCLC, 82% with 786-0 renal and 101% in the assay on COLO 205 colon.
As for `O=C(Nc1cc(=O)[nH]c(=O)[nH]1)C(Cl)Cl`, the growth was 107% in the assay with NCI-H23 lung; 102% in the assay on NCI-H226 lung; 95.5% in the assay on NCI-H322M lung; 106% in the assay on HOP-62 NSCLC; 109% in the assay with NCI-H460 lung; 98.8% with HOP-92 NSCLC. The growth in the assay on NCI-H522 lung is 90.3%; in the assay with A549/ATCC NSCLC, 97.4%; in the assay on 786-0 renal, 107%; with COLO 205 colon it was 122%.
Turning to `C#C[C@@]1(O)[C@@H](CO)O[C@@H](n2cc(F)c3c(N)ncnc32)[C@@H]1O`, the growth was -30.5% (active) with NCI-H23 lung; -62.3% (active) with NCI-H226 lung; -2.54% (active) in the assay with NCI-H322M lung; 17.5% in the assay on HOP-62 NSCLC; 0.623% (active) in the assay on NCI-H460 lung; -15% (active) in the assay with HOP-92 NSCLC. In addition, the growth in the assay with NCI-H522 lung is -1.45% (active); in the assay on A549/ATCC NSCLC it was -37.9% (active); in the assay on 786-0 renal, -29.5% (active); in the assay with COLO 205 colon it was -43.4% (active).
As to `C=C1C(=O)O[C@H]2[C@H]1CC/C(COC(=O)c1cccnc1N)=C\CC[C@@]1(C)O[C@@H]21`, the growth was 33.9% in the assay with NCI-H23 lung; 26.7% in the assay on NCI-H226 lung; 87% in the assay on NCI-H322M lung; 22.8% with HOP-62 NSCLC; 5.22% (active) with NCI-H460 lung; 8.05% (active) in the assay on HOP-92 NSCLC. For the same compound, the growth in the assay with NCI-H522 lung was -15.3% (active); in the assay on A549/ATCC NSCLC it was 28.4%; in the assay with 786-0 renal, 9.12% (active); in the assay with COLO 205 colon it was -76.5% (active).

The values are drawn from PubChem BioAssay (NCI).
